# Test results taken from the supplement of paper PMC10338343.
# ± gives the standard deviation.
# Test system: MILI (PIWIL2) piRISC loaded with piRNA #1 (26 nt)
# Experiment: pre-steady-state target cleavage rate (min^-1); guide: piRNA #1 5'p-UGAGGUAGUAGGUUGUAUAGUAUCCA; MIWI and MILI are mouse PIWI proteins and EfPiwi is from a freshwater sponge; tags in brackets are library labels; higher = faster piRNA-guided slicing of the target
# Conditions: auxiliary factor: 500 nM mouse GTSF1
# How it was run: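 A burst-and-steady-state fit was used to obtain the pre-steady-state cleavage rate. The input data were sequencing reads of uncleaved targets, normalised to depth and to weakly complementary targets, from a […] transcribed, DNA-blocked target RNA library mixed with 1 nM active affinity-purified piRISC holding one synthetic guide, with or without 500 nM GTSF1 partner protein, in HEPES–potassium acetate buffer at 33 °C for 0–8 or 0–960 min. Three trials were pooled and k3 was capped at 0.0001 min^-1.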
# 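Also: 1 nM active piRISC with 0.1 nM target library at 33 °C single turnover.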
row,Sequence,pre-steady-state target cleavage rate
1,GGAGACCUAUCUAAACAAGCUACUACCUCA,0.176 ± 0.019
2,GGAGACCUAUGAAUACAACCUACUAUCCUCA,0.00841 ± 0.0026
3,GGAGACCUUACUAUUCAAGCUACUACCUCA,0.235 ± 0.013
4,GGAGACCUAUCUAUUCAACCUUCUACCUCA,0.0069 ± 0.0028
5,GGAGACCUAUGAUAUGUUCCUUCUACCUGA,< 0.0001
6,GGAGACCUAUGUAAACAACCUACAACCUCA,0.0135 ± 0.0041
7,GGAGACGAUACGAUACAACCUACUACCUCA,0.193 ± 0.018
8,GGAGACCUAUCAAUACAACCUACUAGCUCA,0.0299 ± 0.0076
9,GGAGACCUUACUAUUCAACCAACUACCUCA,0.00367 ± 0.0028
10,GGAGACCUAUGAUAUGUUCCUACUACCUCU [g2:g12:cont:t1U],< 0.0001
11,GGAGACCUAUGAUAUGAACGAACUACCUCA,< 0.0001
12,GGAGACCUAACUAUUCUACCUACUACCUCA,0.104 ± 0.021
13,GGAGACCUAACUAUAGAACCUACUAGCUCA,0.00426 ± 0.0041
14,GGAGACCUAUGAUAUGUUGGUACUACCUCA [g2:g10:cont:t1A],< 0.0001
15,GGAGACCUAUGAUAUGUUGCUACUACCUUA,< 0.0001
16,GGAGACCUAUGAAUACAACCUACUAGCCUCA,0.00742 ± 0.0038
17,GGAGACCUAUGAUAUGUAUCCUACUACCUCA,0.0082 ± 0.0021
18,GGAGACCUAUGAUAUGAACCUACUUACCUCA,< 0.0001
19,GGAGUGGAUUCUAUAGAACCUACUACCUCA,0.179 ± 0.012
20,GGAGACCUAACUAUGACAACCUACUACCUCA,0.0415 ± 0.0097

row,Sequence,pre-steady-state target cleavage rate
1,GGAGUGGAAACUAUACAACCUACAACCUCA,0.0962 ± 0.023
2,GGAGACCUAUCUAUUCAACCUACAACCUCA,0.0889 ± 0.011
3,GGAGACCUUACUAUAGAACCUACUAGCUCA,0.00445 ± 0.0038
4,GGAGACCUAUCUAUUCAACCUACUACCUGA,0.0654 ± 0.014
5,GGAGACCUAUCUAUACAACCUUCUUCCUCA,0.00365 ± 0.0029
6,GGAGACCAUACUAUACUACCUUCUACCUCA,0.0171 ± 0.0044
7,GGAGACCUAUGAUAUGAAACCUACUACCUCA,0.00314 ± 0.0026
8,GGAGACCUAUGAUAUGUACCAACAACCUCA,< 0.0001
9,GGAGACCUAACUAUACAACCUACAACCACA,0.0203 ± 0.012
10,GGAGACCUAUGUUUACAACCUACUUCCUCA,0.0114 ± 0.0056
11,GGAGACGAUACUAUAAACCUACUACCUCA,0.0257 ± 0.0077
12,GGAGACCUAACUAUACUACCUACUACCUGA,0.0917 ± 0.025
13,GGAGAGGAUACAAUUCAACCUACUACCUCA,0.174 ± 0.012
14,GGAGACCUAACUAUCAACCUACUACCUCA,0.0603 ± 0.014
15,GGAGACCAUACUAUUCAUCCUACUACCUCA,0.271 ± 0.019
16,GGAGACGAUAGUAUACUACCUACUACCUCA,0.148 ± 0.012
17,GGAGACCUAUGAUAUGUUCCUACUACCUCA [g2:g12:cont:t1A],< 0.0001
18,GGAGACCAUACUAUAGAUCCUACUACCUCA,0.229 ± 0.026
19,GGAGACCUAUGAAACAACCUACUACCUCA,0.00673 ± 0.0031
